TROY signal inh: inhibitors of TROY-dependent NF-kB signaling; inhibition, % at 10 µM; Q293 LMP1-TROYcd NF-kB luciferase reporter, 4 h; actives 0.98% (n = 360,000); AID 1347056;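 active means compounds whose plate-normalised and pattern-corrected inhibition of the luciferase reporter signal at the single screening dose is 50% or more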
HSF1 activator: increases HSF-1 driven luciferase reporter signal; NIH3T3-HGL HSF-1 luciferase reporter, MG132, 8 h; 100% = twice DMSO control signal; activation, % at 9 µM; actives 1.7% (n = 300,000); AID 504408;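 active means mean replicate activation of at least 50% with a set share of replicates each reaching 50%; inconclusive means only one of those two conditions met; inactive means mean below 50% and too few replicates reaching it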;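 further: 0% = median of the neutral control wells and 100% = twice that signal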
HSF1 inhib: HSF1 inhibition; NIH3T3-HGL HSE-luciferase, MG132-induced, luminescence 8 h; stronger effect = lower value; activity change, negative = inhibition, % at 7.5 µM (by protocol); actives 0.77% (n = 300,000); AID 2098;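 active means more than half of replicate wells show activity change below -50%, luminescence cut by over half; inconclusive means some wells, but at most half, below -50%; inactive means no replicate well below -50%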;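 further: luciferase reports HSF-1 transcriptional activity via heat shock element; 0% = median of DMSO wells and -100% = zero luminescence signal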
TWEAK Fn14 block: TWEAK-Fn14 signaling inhibition; AID 1159606; TWEAK-stimulated Fn14 reporter cells, luciferase luminescence, 8 h; inhibition, % at 10 µM; actives 2% (n = 360,000); in the data active means inhibition above about 50%
LGR2 inh: inhibitors of bursicon-induced Drosophila LGR2 receptor cAMP signaling | AID 720647 | inhibition, % at 9.99 µM | HEK293 LGR2, CRE-luciferase, bursicon-stimulated, 4 h | actives 0.35% (n = 380,000);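 active means drop in luminescence signal, shown as inhibition above about 50% in the replicate tests, limit read from the data, passing the limit was not always enough; inconclusive means probably only some replicates passing the limit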;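 further: agonist challenge used bursicon conditioned medium at about half maximal strength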
EBV LMP1 NFkB: inhibitors of Epstein-Barr LMP1-induced NF-kappaB reporter | inhibition, % at 12.5 µM | actives 0.69% (n = 350,000) | LMP1-induced NF-kappaB luciferase reporter cells, luminescence; in the data active means inhibition above about 41%; inconclusive means no clear call, values can overlap the other calls;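 further: 0% = neutral control wells and 100% = reference inhibitor control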
* marks the source's active call; other numbers are inactive results; ? = inconclusive; · = no result given. An excerpt weighted towards active compounds, which were near 3.6% of everything screened.

SMILES	TROY signal inh	HSF1 activator	HSF1 inhib	TWEAK Fn14 block	LGR2 inh	EBV LMP1 NFkB
CCc1ccccc1NC1Nc2cc(C)nn2S1 (stereo unspecified)	7	18	3	57*	-3	-5
Brc1ccc2c(c1)C(c1ccc(N3CCOCC3)cc1)=NNC(c1cccs1)=N2	-40	39	20	-10	·	-5
CCCC#Cc1ccc2c(c1)O[C@H](CN(C)C(=O)c1ccccn1)[C@H](C)CN([C@H](C)CO)S2(=O)=O	·	·	·	·	11	·
CC=Cc1ccc2n(c1=O)C[C@@H]1[C@@H](CO)[C@H](C(=O)N3CCCCC3)N(CC3CC3)[C@H]21 (mixture of isomers)	·	·	·	·	8	·
O=C1/C(=C/c2cccc([N+](=O)[O-])c2)CCc2ccccc21	-39	8	4	93*	-3	-5
CC(C)N1CCc2c(sc(NC(=O)c3ccc4ccccc4c3)c2C(N)=O)C1	-25	-64	-60*	-98	6	8
COC(=O)Cc1[nH]n(-c2ccccc2)c(=O)c1C(C)=Nc1ccccc1	6	12	5	15	8	-17
CC(C)(C)C(=O)OCc1nc(-c2ccc3c(c2)OCCO3)cs1	43	-62	-52*	-17	-74	-6
CCOC(=O)c1ccc(NC(=S)Nc2ccccc2)cc1	-29	-37	-25	-17	-8	-24
Cc1cc(=O)oc2cc(Oc3ncccc3[N+](=O)[O-])ccc12	27	9	1	1	7	0
Cc1ccccc1S(=O)(=O)NCC[C@@H]1CC[C@@H](NC(=O)Nc2cccc(Cl)c2)[C@H](CO)O1	·	·	·	·	0	·
C[C@H](NC(=O)C[C@H]1CC[C@H](NS(=O)(=O)c2cccc(F)c2)[C@H](CO)O1)c1ccccc1	·	·	·	·	4	·
Cc1cc(NC(=O)CSc2nc3c(sc4ccccc43)c(=O)n2CCCN2CCOCC2)n[nH]1	10	64*	41	14	15	-54
CCC(=O)N1[C@@H](CO)[C@H](c2ccc(-c3ccccc3OC)cc2)C12CN(C(C)=O)C2	·	·	·	·	-15	·
CCCN1[C@@H]2c3ccc(C4=CCCCC4)c(=O)n3C[C@H]1[C@H](CO)[C@H]2C(=O)Nc1ccccc1	·	·	·	·	-2	·
C[C@@H]1CCCCO[C@@H](CN(C)Cc2ccc(Cl)c(Cl)c2)[C@H](C)CN([C@H](C)CO)C(=O)c2cc(NC(=O)NC3CCCCC3)ccc2O1	·	·	·	·	4	·
O=[N+]([O-])/C=C\c1ccc(N2CCOCC2)cc1	53*	28	9	53*	?	?
CCOC(=O)c1cc2c(=Cc3ccc(N(C)C)cc3)c3ccccc3n2[n+]1C	27	·	·	7	12	10
C[C@@H]1CN([C@H](C)CO)C(=O)Cc2cc(NS(C)(=O)=O)ccc2O[C@H]1CN(C)Cc1ccc2c(c1)OCO2	·	·	·	·	-13	·
CCOC(=O)CSc1cc(C)c(C#N)c2nc3ccccc3n12	-8	58*	21	-15	9	-2
O=C(C[C@H]1C[C@H]2c3cc(NC(=O)C4CCC4)ccc3O[C@H]2[C@H](CO)O1)NCc1ccccc1	·	·	·	·	-11	·
c1ccc(N2CCN(c3nc4cc5c(cc4s3)OCO5)CC2)cc1	-20	72*	48	17	·	-2
Cc1n[nH]c2ccccc2c1=O	5	·	·	-21	7	3
CC1CCC(C(C)C)C(OC(=O)Cn2c(-c3ccccc3)[n+](C)c3ccccc32)C1 (stereo unspecified)	57*	-12	-5	64*	59*	-21
Cc1onc(-c2ccccc2)c1C(=O)OCC(=O)Nc1ccc2c(c1)OCO2	-4	5	8	4	·	0
COc1ccc(C(=O)N/N=C/c2cccc3cccnc23)cc1	·	5	6	105*	·	3
COc1ccc2c3c([nH]c2c1)[C@@H](CO)N(C(=O)C1CC1)CC31CCN(C(=O)NC(C)C)CC1	·	·	·	·	19	·
O=[N+]([O-])c1ccc(Nc2nc(N/N=C\c3ccc4c(c3)OCO4)nc(N3CCCCC3)n2)cc1	12	-24	-22	54*	·	15
